Measurements as given in PubChem BioAssay (EPA / NIEHS).
Inconclusive results are not listed. The source made the active and inactive calls. The calls were made as follows: active = hit-call score of the fitted dose curve at least 0.9, where 1 is the maximum; inconclusive = response in the unintended direction; inactive = score below 0.9.

These compounds were tested against bovine Estrogen Receptor (ER), ESR1 (gene 407238) (UniProt P49884) (assay: NVS_NR_bER: NovaScreen (NVS) Nuclear Receptor Binding Assay for bovine Estrogen Receptor (ER) (AID 2283345);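 also: actives lower the bound radioligand count which means they displace the ER ligand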).
bovine Estrogen Receptor (ER), ESR1 (gene 407238), sequence (P49884 whole entry, looked up): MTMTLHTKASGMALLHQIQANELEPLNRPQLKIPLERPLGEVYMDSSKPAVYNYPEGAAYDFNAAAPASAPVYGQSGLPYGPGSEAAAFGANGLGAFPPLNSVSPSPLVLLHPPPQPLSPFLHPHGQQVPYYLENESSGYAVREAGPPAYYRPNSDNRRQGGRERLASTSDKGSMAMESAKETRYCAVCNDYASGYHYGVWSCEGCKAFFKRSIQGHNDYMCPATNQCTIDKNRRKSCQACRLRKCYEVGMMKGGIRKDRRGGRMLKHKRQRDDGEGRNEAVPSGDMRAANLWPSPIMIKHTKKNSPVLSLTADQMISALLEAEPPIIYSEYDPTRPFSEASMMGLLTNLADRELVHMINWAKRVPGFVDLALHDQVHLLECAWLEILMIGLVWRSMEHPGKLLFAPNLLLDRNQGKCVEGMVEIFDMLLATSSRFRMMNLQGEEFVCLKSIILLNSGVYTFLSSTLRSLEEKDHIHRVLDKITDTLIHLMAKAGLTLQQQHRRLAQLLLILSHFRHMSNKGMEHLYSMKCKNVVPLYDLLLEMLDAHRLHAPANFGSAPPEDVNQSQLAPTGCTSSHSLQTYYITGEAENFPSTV
Outline: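 Displacement of a radioligand from estrogen receptor in bovine uterine membrane preparations; scintillation signal taken at 18 hours, DMSO as baseline. Single-concentration duplicates (25 uM) preceded concentration-response follow-up of actives.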
In the case of `CN=C=S`, the outcome is reported as “inactive”. In the case of `CC(C)(C)C(=O)C(Oc1ccc(Cl)cc1)n1cncn1` (centres undefined), the outcome is reported as “inactive”. In the case of `CC(C)=CC1C(C(=O)OCc2coc(Cc3ccccc3)c2)C1(C)C` (centres undefined), the outcome is reported as “inactive”. `N#Cc1c(Cl)cccc1Cl` was tested, and the outcome was “inactive”. `CS(=O)(=O)c1cc(C(F)(F)F)ccc1C(=O)c1cnoc1C1CC1` was tested, and the outcome was “inactive”. In the case of `O=c1n(Cl)c(=O)n(Cl)c(=O)n1Cl`, the outcome is reported as “inactive”. `COP(=S)(OC)Oc1ccc([N+](=O)[O-])c(C)c1` was tested, and the outcome was “inactive”. For `CCOC(=O)C(C)OC(=O)c1cc(Oc2ccc(C(F)(F)F)cc2Cl)ccc1[N+](=O)[O-]` (centres undefined), the outcome was “inactive”. `CCCCC(O)(Cn1cncn1)c1ccc(Cl)cc1Cl` (centres undefined) was tested, and the outcome was “inactive”. In the case of `N#Cc1c[nH]cc1-c1cccc2c1OC(F)(F)O2`, the outcome is reported as “inactive”. With `OC(c1ccc(Cl)cc1)(c1ccc(Cl)cc1)C(Cl)(Cl)Cl` the outcome was “inactive”. In the case of `CC1(C)C(C=C(Cl)Cl)C1C(=O)OC(C#N)c1cccc(Oc2ccccc2)c1` (centres undefined), the outcome is reported as “inactive”. For `CCCCC(C#N)(Cn1cncn1)c1ccc(Cl)cc1` (centres undefined), the outcome was “inactive”. In the case of `CC(C)Oc1cccc(NC(=O)c2ccccc2C(F)(F)F)c1`, the outcome is reported as “inactive”.

These compounds were tested against chimpanzee Androgen Receptor (AR), AR (gene 747460) (UniProt O97775) (assay: NVS_NR_cAR: NovaScreen (NVS) Nuclear Receptor Binding Assay for chimpanzee Androgen Receptor (AR) (AID 2283346);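 also: radioligand displacement from AR measured by scintillation counting in a cell-free assay; a loss of bound radioligand signal versus DMSO counts as binding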).
chimpanzee Androgen Receptor (AR), AR (gene 747460), sequence (O97775 whole entry, looked up): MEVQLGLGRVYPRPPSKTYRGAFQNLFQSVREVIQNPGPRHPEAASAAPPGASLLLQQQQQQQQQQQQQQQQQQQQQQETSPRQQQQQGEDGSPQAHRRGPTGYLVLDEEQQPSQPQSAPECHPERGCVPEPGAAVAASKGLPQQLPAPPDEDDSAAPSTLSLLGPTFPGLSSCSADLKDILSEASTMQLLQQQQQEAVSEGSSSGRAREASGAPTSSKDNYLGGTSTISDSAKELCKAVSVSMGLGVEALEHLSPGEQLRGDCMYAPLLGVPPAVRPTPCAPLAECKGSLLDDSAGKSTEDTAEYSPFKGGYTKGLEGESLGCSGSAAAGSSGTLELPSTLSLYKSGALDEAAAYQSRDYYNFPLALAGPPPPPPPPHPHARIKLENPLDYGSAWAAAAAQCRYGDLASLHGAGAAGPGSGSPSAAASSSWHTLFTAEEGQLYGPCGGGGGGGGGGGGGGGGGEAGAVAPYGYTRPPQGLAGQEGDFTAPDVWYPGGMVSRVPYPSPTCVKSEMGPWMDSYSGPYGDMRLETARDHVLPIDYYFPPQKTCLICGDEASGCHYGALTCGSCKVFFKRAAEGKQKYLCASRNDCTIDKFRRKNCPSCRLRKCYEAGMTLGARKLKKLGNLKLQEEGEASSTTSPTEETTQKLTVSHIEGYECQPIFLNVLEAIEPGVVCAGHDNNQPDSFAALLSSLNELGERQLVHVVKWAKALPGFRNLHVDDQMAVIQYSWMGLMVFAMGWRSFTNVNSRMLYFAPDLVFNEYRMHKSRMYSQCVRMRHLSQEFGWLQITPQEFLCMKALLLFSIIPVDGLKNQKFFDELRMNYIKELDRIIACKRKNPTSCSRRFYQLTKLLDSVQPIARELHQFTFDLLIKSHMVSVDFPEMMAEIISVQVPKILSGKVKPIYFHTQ
Outline: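 Cell-free competition binding with insect-cell (Sf9/Sf21) extracted chimpanzee AR; scintillation signal from lysate at 72 h. Screened in duplicate at 25 uM, then concentration-response for actives; fitting relative to DMSO.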
In the case of `C=C(C)CN(CC)c1c([N+](=O)[O-])cc(C(F)(F)F)cc1[N+](=O)[O-]`, the outcome is reported as “inactive”. `COP(=S)(OC)SCn1nnc2ccccc2c1=O` was tested, and the AC50 was 16.1 µM (active). With `CCCCOCN(C(=O)CCl)c1c(CC)cccc1CC` the outcome was “inactive”. With `CC(C)(C)C(=O)C(Oc1ccc(Cl)cc1)n1cncn1` (centres undefined) the AC50 was 19.6 µM (active). For `CCN(CC)C(=O)C(C)Oc1cccc2ccccc12` (centres undefined), the AC50 was 11.5 µM (active). In the case of `COC(=O)N(C(=O)N1CO[C@@]2(C(=O)OC)Cc3cc(Cl)ccc3C2=N1)c1ccc(OC(F)(F)F)cc1`, the outcome is reported as “inactive”. For `CC1(C)CCC(=Cc2ccc(Cl)cc2)C1(O)Cn1cncn1` (centres undefined), the AC50 was 0.672 µM (active). `COP(=S)(OC)Oc1ccc([N+](=O)[O-])c(C)c1` was tested, and the AC50 was 5.29 µM (active). With `CCCCC(O)(Cn1cncn1)c1ccc(Cl)cc1Cl` (centres undefined) the AC50 was 25 µM (active). With `CS(=O)(=O)c1ccc(C(=O)C2C(=O)CCCC2=O)c([N+](=O)[O-])c1` the AC50 was 17.6 µM (active).
